# Measurements published in PubChem BioAssay (EPA / NIEHS).
# Calls of active or inactive are those of the source. The calls were made as follows: active = hit-call score of the fitted dose curve at least 0.9, where 1 is the maximum; inactive = score below 0.9.
# Columns and labels:
# Settings in all cases: mRNA level, 48 h; actives raise or lower the signal
# CYP2C9 (gene 1559) = assay: LTEA_HepaRG_CYP2C9: Life Technologies and Expression Analysis (LTEA) Assay for CYP2C9 using HepaRG (AID 2283484)
# Method in brief: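 CYP2C9 transcript level, quantified by TaqMan qRT-PCR against three housekeeping genes, was fitted bidirectionally relative to 0.5% DMSO. HepaRG cultures were treated 48 h, in duplicate, at eight half-log concentrations topping at 100 uM.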
# CYP2E1 (gene 1571) = assay: LTEA_HepaRG_CYP2E1: Life Technologies and Expression Analysis (LTEA) Assay for CYP2E1 using HepaRG (AID 2283485)
# Method in brief: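 Readout is qRT-PCR of CYP2E1 mRNA, normalized to three housekeeping genes and fitted bidirectionally against 0.5% DMSO. HepaRG cells were dosed 48 h at eight concentrations, highest 100 uM with half-log dilutions.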
# CYP4A11 (gene 1579) = assay: LTEA_HepaRG_CYP4A11: Life Technologies and Expression Analysis (LTEA) Assay for CYP4A11 using HepaRG (AID 2283486)
# Method in brief: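 Human hepatic HepaRG cultures receive duplicate 48 h exposures across a concentration-response series topping at 100 uM. Expression changes in CYP4A11 are measured by qRT-PCR relative to DMSO controls.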
# [1] = read-out: Cytochrome P450 3A4 (Homo sapiens) (UniProt P08684); assay: LTEA_HepaRG_CYP3A4: Life Technologies and Expression Analysis (LTEA) Assay for CYP3A4 using HepaRG (AID 2283487)
# Method in brief: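 HepaRG, 48 h exposure, 8-pt CRC from 100 uM (half-log), 0.5% DMSO, duplicates; serum-free induction medium. Readout: CYP3A4 mRNA, qRT-PCR, ACTB/GAPDH/POLR2A normalization. Bidirectional fit vs DMSO.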
# [2] = read-out: DNA damage-inducible transcript 3 (DDIT3), DDIT3 (gene 1649); assay: LTEA_HepaRG_DDIT3: Life Technologies and Expression Analysis (LTEA) Assay for DNA damage-inducible transcript 3 (DDIT3) using HepaRG (AID 2283488)
# Method in brief: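 Cells are human HepaRG liver cells treated for 48 h with eight half-log concentrations up to 100 uM in 0.5% DMSO. Transcript levels come from qRT-PCR normalized to three housekeeping genes, with activity fitted in both directions relative to vehicle.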
# [3] = read-out: Pro-epidermal growth factor (Homo sapiens) (UniProt P01133); assay: LTEA_HepaRG_EGF: Life Technologies and Expression Analysis (LTEA) Assay for Epidermal growth factor (EGF) using HepaRG (AID 2283489)
# Method in brief: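 Concentration-response mRNA assay: HepaRG cells dosed 48 h (max 100 uM, 0.5% DMSO), EGF measured by qRT-PCR and normalized to ACTB/GAPDH/POLR2A.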
# [4] = read-out: Early growth response protein 1 (EGR1) transcription factor, EGR1 (gene 1958); assay: LTEA_HepaRG_EGR1: Life Technologies and Expression Analysis (LTEA) Assay for Early growth response protein 1 (EGR1) transcription factor using HepaRG (AID 2283490)
# Method in brief: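 EGR1 transcript levels quantified by qRT-PCR (Fluidigm arrays) against three housekeeping genes after 48 h chemical exposure of HepaRG cells. Eight-point half-log series topping at 100 uM, 0.5% DMSO vehicle, analyzed for gain or loss.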
# [5] = read-out: Ezrin (EZR), EZR (gene 7430); assay: LTEA_HepaRG_EZR: Life Technologies and Expression Analysis (LTEA) Assay for Ezrin (EZR) using HepaRG (AID 2283491)
# Method in brief: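 Read-out is EZR transcript level by qRT-PCR, normalized to three housekeeping genes and fitted bidirectionally against the DMSO control. Human HepaRG cells received test chemicals for 48 h at eight half-log concentrations up to 100 uM in 0.5% DMSO.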
# [6] = read-out: Cytochrome P450 3A7 (Homo sapiens) (UniProt P24462); assay: LTEA_HepaRG_CYP3A7: Life Technologies and Expression Analysis (LTEA) Assay for CYP3A7 using HepaRG (AID 2283492)
# Method in brief: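 qRT-PCR of CYP3A7 in HepaRG lysates after 48 h treatment; concentration-response (8 points, max 100 uM) analysed bidirectionally relative to 0.5% DMSO controls.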
# CYP3A5 (gene 1577) = assay: LTEA_HepaRG_CYP3A5: Life Technologies and Expression Analysis (LTEA) Assay for CYP3A5 using HepaRG (AID 2283493)
# Method in brief: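 Human HepaRG hepatic cells receive 48 h chemical treatment at eight concentrations (half-log steps from 100 uM) in 0.5% DMSO. Expression of CYP3A5 is quantified by Fluidigm qRT-PCR and normalized to three reference genes.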
# [7] = read-out: Fatty Acid-Binding Protein 1 (FABP1), FABP1 (gene 2168); assay: LTEA_HepaRG_FABP1: Life Technologies and Expression Analysis (LTEA) Assay for Fatty Acid-Binding Protein 1 (FABP1) using HepaRG (AID 2283494)
# Method in brief: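 FABP1 expression by TaqMan qRT-PCR, normalised to three housekeeping genes, in HepaRG cells after 48 h chemical treatment. Eight-point half-log series topping at 100 uM in 0.5% DMSO, duplicates; gain or loss fitted relative to vehicle.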
# [8] = read-out: Cytochrome P450 7A1 (Homo sapiens) (UniProt P22680); assay: LTEA_HepaRG_CYP7A1: Life Technologies and Expression Analysis (LTEA) Assay for Cytochrome P450 7A1 (CYP7A1) using HepaRG (AID 2283496)
# Method in brief: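 HepaRG, 48 h exposure, 8-pt half-log series from 100 uM, 0.5% DMSO vehicle, duplicates. Readout: TaqMan qRT-PCR mRNA vs three housekeeping genes; bidirectional curve fit against DMSO baseline.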
# [9] = read-out: Glutathione S-Transferase (GSTA2), GSTA2 (gene 2939); assay: LTEA_HepaRG_GSTA2: Life Technologies and Expression Analysis (LTEA) Assay for Glutathione S-Transferase (GSTA2) using HepaRG (AID 2283497)
# Method in brief: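 GSTA2 transcript levels came from Fluidigm TaqMan qRT-PCR normalized to three housekeeping genes, fitted in both directions against DMSO. HepaRG cultures received chemicals for 48 h in serum-free induction medium (0.5% DMSO), 8 half-log concentrations up to 100 uM, duplicate.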
# [10] = read-out: Glutamate-cysteine ligase catalytic (GCLC), GCLC (gene 2729); assay: LTEA_HepaRG_GCLC: Life Technologies and Expression Analysis (LTEA) Assay for Glutamate-cysteine ligase catalytic (GCLC) using HepaRG (AID 2283498)
# Method in brief: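 Expression by TaqMan qRT-PCR, normalized to three housekeeping genes (ACTB, GAPDH, POLR2A), with up- or down-regulation fitted against DMSO. HepaRG cells dosed in duplicate for 48 h with 8 half-log concentrations up to 100 uM, vehicle 0.5% DMSO.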
# [11] = read-out: growth arrest and DNA damage 45 (GADD45G), GADD45G (gene 10912); assay: LTEA_HepaRG_GADD45G: Life Technologies and Expression Analysis (LTEA) Assay for growth arrest and DNA damage 45 (GADD45G) using HepaRG (AID 2283499)
# Method in brief: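 Concentration-response in HepaRG: 48 h dosing, 0.5% DMSO, highest level 100 uM. GADD45G expression by qRT-PCR, normalised to endogenous controls; bidirectional fit to DMSO.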
# [12] = read-out: Glutamate-cysteine ligase regulatory (GCLM), GCLM (gene 2730); assay: LTEA_HepaRG_GCLM: Life Technologies and Expression Analysis (LTEA) Assay for Glutamate-cysteine ligase regulatory (GCLM) using HepaRG (AID 2283500)
# Method in brief: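 Endpoint is GCLM transcript level by qRT-PCR, normalized to three housekeeping genes, after 48 h chemical exposure of human HepaRG cells (0.5% DMSO vehicle, top 100 uM, half-log dilutions). Fitting was bidirectional relative to DMSO.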
# [13] = read-out: Glutathione S-transferase M3 (GSTM3), GSTM3 (gene 2947); assay: LTEA_HepaRG_GSTM3: Life Technologies and Expression Analysis (LTEA) Assay for Glutathione S-transferase M3 (GSTM3) using HepaRG (AID 2283501)
# Method in brief: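 Expression of GSTM3 is determined by qRT-PCR in human liver HepaRG cells treated 48 h with an 8-point half-log range from 100 uM in 0.5% DMSO.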
# [14] = read-out: Heat shock 70 kDa protein 1 (HSPA1A), gene 3303; assay: LTEA_HepaRG_HSPA1A: Life Technologies and Expression Analysis (LTEA) Assay for Heat shock 70 kDa protein 1 (HSPA1A) using HepaRG (AID 2283502)
# Method in brief: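 Cells were plated and cultured for 48 h, then switched to serum-free induction medium. Chemicals were added at eight half-log concentrations up to 100 uM for 48 h. RNA was then isolated and HSPA1A measured by qRT-PCR with bidirectional curve fitting against DMSO.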
# [15] = read-out: Hypoxia-inducible factor 1-alpha (Homo sapiens) (UniProt Q16665); assay: LTEA_HepaRG_HIF1A: Life Technologies and Expression Analysis (LTEA) Assay for Hypoxia-inducible factor 1 (HIF1A) Trancription factor using HepaRG (AID 2283503)
# Method in brief: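 HIF1A transcript level read by qRT-PCR (ACTB, GAPDH, POLR2A normalization) after 48 h chemical exposure of HepaRG cultures. Eight half-log concentrations, top 100 uM, 0.5% DMSO vehicle, duplicates; bidirectional curve fit against DMSO baseline.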
# [16] = read-out: 3-Hydroxy-3-Methylglutaryl-CoA Synthase 2 (HMGCS2), HMGCS2 (gene 3158); assay: LTEA_HepaRG_HMGCS2: Life Technologies and Expression Analysis (LTEA) Assay for 3-Hydroxy-3-Methylglutaryl-CoA Synthase 2 (HMGCS2) using HepaRG (AID 2283504)
# Method in brief: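 This steatosis marker was read as HMGCS2 mRNA change in HepaRG cells treated 48 h with up to 100 uM chemical. Normalisation used housekeeping genes; activity in either direction was fitted relative to 0.5% DMSO vehicle.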
# Cytochrome P450 3A4 (Homo sapiens), sequence (P08684 whole entry, looked up): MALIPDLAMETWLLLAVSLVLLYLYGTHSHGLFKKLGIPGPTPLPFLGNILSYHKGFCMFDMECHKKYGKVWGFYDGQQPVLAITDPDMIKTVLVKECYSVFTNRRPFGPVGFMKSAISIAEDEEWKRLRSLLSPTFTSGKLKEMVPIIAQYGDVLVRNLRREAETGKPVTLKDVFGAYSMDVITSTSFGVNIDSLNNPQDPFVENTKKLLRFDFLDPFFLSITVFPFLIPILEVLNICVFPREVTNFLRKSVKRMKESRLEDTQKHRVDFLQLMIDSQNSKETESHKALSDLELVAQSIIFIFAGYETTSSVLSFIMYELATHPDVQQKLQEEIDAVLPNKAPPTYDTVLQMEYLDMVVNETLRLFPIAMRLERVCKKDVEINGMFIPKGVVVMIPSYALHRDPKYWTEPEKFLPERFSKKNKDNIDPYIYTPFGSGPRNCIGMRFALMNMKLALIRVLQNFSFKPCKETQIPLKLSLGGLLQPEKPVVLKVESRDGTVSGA
# Hypoxia-inducible factor 1-alpha (Homo sapiens), sequence (Q16665 whole entry, looked up): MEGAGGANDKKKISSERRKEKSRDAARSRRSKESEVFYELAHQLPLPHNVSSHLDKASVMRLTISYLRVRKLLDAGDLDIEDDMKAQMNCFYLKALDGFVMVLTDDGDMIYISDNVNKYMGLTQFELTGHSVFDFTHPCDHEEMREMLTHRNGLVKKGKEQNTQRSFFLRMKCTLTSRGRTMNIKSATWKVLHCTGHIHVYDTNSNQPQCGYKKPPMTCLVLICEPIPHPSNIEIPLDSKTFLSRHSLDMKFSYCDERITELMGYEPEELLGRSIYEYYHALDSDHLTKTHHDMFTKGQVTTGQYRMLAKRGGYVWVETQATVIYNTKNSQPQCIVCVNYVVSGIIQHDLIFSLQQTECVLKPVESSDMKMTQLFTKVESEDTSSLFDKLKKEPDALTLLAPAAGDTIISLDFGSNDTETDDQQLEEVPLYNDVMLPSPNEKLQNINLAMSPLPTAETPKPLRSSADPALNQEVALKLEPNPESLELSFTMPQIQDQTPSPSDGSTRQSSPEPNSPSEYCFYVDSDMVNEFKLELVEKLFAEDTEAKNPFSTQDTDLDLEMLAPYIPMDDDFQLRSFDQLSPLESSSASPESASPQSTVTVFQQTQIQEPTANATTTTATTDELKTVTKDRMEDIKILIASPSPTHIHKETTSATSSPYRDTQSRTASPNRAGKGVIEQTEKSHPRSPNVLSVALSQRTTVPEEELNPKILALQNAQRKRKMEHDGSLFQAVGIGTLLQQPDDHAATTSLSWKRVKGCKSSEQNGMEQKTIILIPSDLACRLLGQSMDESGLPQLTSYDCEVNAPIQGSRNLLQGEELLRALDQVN
# Cytochrome P450 3A7 (Homo sapiens), sequence (P24462 whole entry, looked up): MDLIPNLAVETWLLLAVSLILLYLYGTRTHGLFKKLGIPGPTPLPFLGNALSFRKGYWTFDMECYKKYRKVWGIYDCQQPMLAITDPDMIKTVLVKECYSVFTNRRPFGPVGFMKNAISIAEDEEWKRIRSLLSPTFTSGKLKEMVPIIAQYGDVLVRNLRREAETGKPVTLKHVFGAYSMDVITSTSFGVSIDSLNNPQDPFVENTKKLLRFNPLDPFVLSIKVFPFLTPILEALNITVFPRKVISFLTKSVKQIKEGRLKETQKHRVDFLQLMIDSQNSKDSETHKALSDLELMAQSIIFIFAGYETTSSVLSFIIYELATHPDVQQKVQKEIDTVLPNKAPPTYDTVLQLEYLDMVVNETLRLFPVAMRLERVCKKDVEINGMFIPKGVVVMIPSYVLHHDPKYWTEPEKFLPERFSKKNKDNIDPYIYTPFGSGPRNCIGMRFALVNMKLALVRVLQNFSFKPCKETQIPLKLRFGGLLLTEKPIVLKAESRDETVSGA
structure (smiles),measurement,setting,value
N#Cc1cccnc1,outcome,CYP2C9 (gene 1559),inactive
same,outcome,CYP2E1 (gene 1571),inactive
same,outcome,CYP4A11 (gene 1579),inactive
same,outcome,[1],inactive
same,outcome,[2],inactive
same,outcome,[3],inactive
same,outcome,[4],inactive
same,outcome,[5],inactive
same,outcome,[6],inactive
same,outcome,CYP3A5 (gene 1577),inactive
same,outcome,[7],inactive
same,outcome,[8],inactive
same,outcome,[9],inactive
same,outcome,[10],inactive
same,outcome,[11],inactive
same,outcome,[12],inactive
same,outcome,[13],inactive
same,outcome,[14],inactive
same,outcome,[15],inactive
same,outcome,[16],inactive
Oc1c(Cl)cc(Cl)cc1Cl,outcome,[2],inactive
same,outcome,[3],inactive
same,outcome,[4],inactive
same,outcome,[5],inactive
same,outcome,[7],inactive
same,outcome,[9],inactive
same,outcome,[10],inactive
same,outcome,[11],inactive
same,outcome,[12],inactive
same,outcome,[13],inactive
same,outcome,[14],inactive
same,outcome,[15],inactive
same,outcome,[16],inactive
Clc1cccc(Cl)c1,outcome,CYP2C9 (gene 1559),inactive
same,outcome,CYP2E1 (gene 1571),inactive
same,outcome,CYP4A11 (gene 1579),inactive
same,outcome,[1],inactive
same,outcome,[2],inactive
same,outcome,[3],inactive
same,outcome,[4],inactive
same,outcome,[5],inactive
same,outcome,[6],inactive
same,outcome,CYP3A5 (gene 1577),inactive
same,outcome,[7],inactive
same,outcome,[8],inactive
same,outcome,[9],inactive
same,outcome,[10],inactive
same,outcome,[11],inactive
same,outcome,[12],inactive
same,outcome,[13],inactive
same,outcome,[14],inactive
same,outcome,[15],inactive
same,outcome,[16],inactive
COc1ccccc1N,outcome,CYP2C9 (gene 1559),inactive
same,outcome,CYP2E1 (gene 1571),inactive
same,outcome,CYP4A11 (gene 1579),inactive
same,outcome,[1],inactive
same,outcome,[2],inactive
same,outcome,[3],inactive
same,outcome,[4],inactive
same,outcome,[5],inactive
same,outcome,[6],inactive
same,outcome,CYP3A5 (gene 1577),inactive
same,outcome,[7],inactive
same,outcome,[8],inactive
same,outcome,[9],inactive
same,outcome,[10],inactive
same,outcome,[11],inactive
same,outcome,[12],inactive
same,outcome,[13],inactive
same,outcome,[14],inactive
same,outcome,[15],inactive
same,outcome,[16],inactive
O=C(N[C@H]1CN2CCC1CC2)c1ccc2c(c1)OCCO2,outcome,CYP2C9 (gene 1559),inactive
same,outcome,CYP2E1 (gene 1571),inactive
same,outcome,CYP4A11 (gene 1579),inactive
same,outcome,[1],inactive
same,outcome,[2],inactive
same,outcome,[3],inactive
same,outcome,[4],inactive
same,outcome,[5],inactive
same,outcome,[6],inactive
same,outcome,CYP3A5 (gene 1577),inactive
same,outcome,[7],inactive
same,outcome,[8],inactive
same,outcome,[9],inactive
same,outcome,[10],inactive
same,outcome,[11],inactive
same,AC50,[12],112 nM (active)
same,outcome,[13],inactive
same,outcome,[14],inactive
same,outcome,[15],inactive
same,outcome,[16],inactive
OCCN(CCO)CCO,outcome,CYP2C9 (gene 1559),inactive
same,outcome,CYP2E1 (gene 1571),inactive
same,outcome,CYP4A11 (gene 1579),inactive
same,outcome,[1],inactive
same,outcome,[2],inactive
same,outcome,[3],inactive
same,outcome,[4],inactive
same,outcome,[5],inactive
same,outcome,[6],inactive
same,outcome,CYP3A5 (gene 1577),inactive
same,outcome,[7],inactive
same,outcome,[8],inactive
same,outcome,[9],inactive
same,outcome,[10],inactive
same,outcome,[11],inactive
same,outcome,[12],inactive
same,outcome,[13],inactive
same,outcome,[14],inactive
same,outcome,[15],inactive
same,outcome,[16],inactive
CCCCCCCCCCCCc1cccc(S(=O)(=O)O)c1,outcome,CYP2C9 (gene 1559),inactive
same,outcome,CYP2E1 (gene 1571),inactive
same,AC50,CYP4A11 (gene 1579),21.6 µM (active)
same,AC50,[1],18.9 µM (active)
same,AC50,[2],45 µM (active)
same,outcome,[3],inactive
same,outcome,[4],inactive
same,outcome,[5],inactive
same,AC50,[6],20.4 µM (active)
same,outcome,CYP3A5 (gene 1577),inactive
same,outcome,[7],inactive
same,outcome,[8],inactive
same,outcome,[9],inactive
same,outcome,[10],inactive
same,outcome,[11],inactive
same,outcome,[12],inactive
same,outcome,[13],inactive
same,AC50,[14],59.4 µM (active)
same,AC50,[15],16.5 µM (active)
same,AC50,[16],37.9 µM (active)
